Source: PubChem BioAssay (The Scripps Research Institute Molecular Screening Center)
TEAD-YAP inh: TEAD-YAP interaction inhibition; inhibition, % at 9.12 µM; HEK-TIYL cells, TEAD-Gal4/YAP UAS-luciferase luminescence; 1.4% of 640,000 active; in the data active = inhibition above about 32%;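 note: 0% = median of test compound wells and 100% = reference inhibitor wells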
FBW7 act: activators of human E3 ligase FBW7. 0.13% of 650,000 active. AlphaScreen FBW7–phospho-cyclin E peptide binding, activator screen. normalized activity (activation), % at 26.1 µM; in the data active = normalized activity above about 1.9%;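 note: purified mutant Fbw7 with reduced substrate affinity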
GPR151 ag: human GPR151 activation | AID 1508602 | 1% of 650,000 active | activation, % at 11.2 µM | PathHunter beta-arrestin GPR151 cells, luminescence; in the data active = activation above about 4.9%;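 note: 0% = median of compound wells and 100% = cells with positive control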
MITF primary: blocks human microphthalmia-associated transcription factor; O75030; AlphaScreen MITF homodimerization, bead proximity signal; inhibition, % at 2.6 µM; 0.91% of 650,000 active; AID 1259374; in the data active = inhibition above about 50%;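 note: 0% = vehicle wells with protein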
Target sequence (O75030 whole entry, looked up): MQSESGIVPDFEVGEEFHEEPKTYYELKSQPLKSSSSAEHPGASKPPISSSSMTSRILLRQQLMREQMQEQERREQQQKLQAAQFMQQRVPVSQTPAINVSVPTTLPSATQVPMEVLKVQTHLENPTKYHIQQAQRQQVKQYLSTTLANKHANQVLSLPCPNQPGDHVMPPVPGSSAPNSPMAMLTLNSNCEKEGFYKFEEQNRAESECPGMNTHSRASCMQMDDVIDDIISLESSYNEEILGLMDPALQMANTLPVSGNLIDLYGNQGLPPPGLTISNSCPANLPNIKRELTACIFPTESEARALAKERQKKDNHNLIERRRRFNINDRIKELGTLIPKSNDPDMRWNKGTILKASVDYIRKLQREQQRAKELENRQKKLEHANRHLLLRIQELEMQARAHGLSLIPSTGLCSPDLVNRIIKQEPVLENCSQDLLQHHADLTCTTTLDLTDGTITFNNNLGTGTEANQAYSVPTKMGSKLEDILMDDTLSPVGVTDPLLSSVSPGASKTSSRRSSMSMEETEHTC
MITF confirm: human MITF inhibition, confirmation. AlphaScreen MITF homodimerization, biotin/His-MITF beads. shares compounds with MITF primary. inhibition, % at 2.6 µM. 16% of 4,700 active;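 active = inhibition above a cutoff derived from the DMSO control wells, cut at about 28% in these data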;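 note: 0% = MITF dimer wells with DMSO only; inhibitors lower the bead chemiluminescence by keeping MITF from dimerizing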
AlphaScreen DR: AlphaScreen optical interference, dose response counter-screen; IC50, µM; AlphaScreen optical interference counterscreen, cell-free; AID 1259373; 6% of 480 active; shares compounds with MITF primary; call rule not given here
AS interf ctr: counter-screen: compounds optically interfering with AlphaScreen; shares compounds with MITF primary; LysRS AlphaScreen counterscreen, signal interference, triplicate; inhibition, % at 2.6 µM; 7.6% of 4,700 active; AID 1259376;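 active = inhibition above a cutoff derived from the DMSO control wells, cut at about 30% in these data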
Starred values were filed as active, the others as inactive. Hits are enriched below; roughly 3.5% of the tested compounds scored in any of these assays.

CC(/C=N\NC(=O)Cc1cccn1C)=C\c1ccccc1 was read as TEAD-YAP inh -8.9, FBW7 act 0.0, GPR151 ag 0.9 and MITF primary -4.5.
`CCN1CCN(CC(=O)N/N=C/c2ccc(N(C)C)cc2)CC1` gave TEAD-YAP inh 1.6, FBW7 act 0.0, GPR151 ag 1.4, MITF primary 51.8*, MITF confirm 26.0 and AS interf ctr 6.4.
For O=S(=O)(c1cccs1)N1CCN(CC(O)COc2ccccc2F)CC1 (stereo unspecified) the results were TEAD-YAP inh -3.7, FBW7 act -0.2, GPR151 ag -1.8, MITF primary 65.9*, MITF confirm -15.0 and AS interf ctr -2.0.
Screening O=C(CSc1ccc(-c2cccnc2)nn1)NCc1ccccc1 returned TEAD-YAP inh 7.9, FBW7 act 0.1, GPR151 ag 0.1, MITF primary 51.0*, MITF confirm 4.7 and AS interf ctr -3.2.
Screening CCOc1ccc(CNC(=O)C2CC3CCCN3C23C(=O)N(C)c2ccccc23)cc1 (stereo unspecified) returned TEAD-YAP inh 5.4, FBW7 act 0.1, GPR151 ag 2.1 and MITF primary 5.8.
`ClC1(Cl)CC1CNc1ncnc2sc3c(c12)CCC3` (stereo unspecified) gave TEAD-YAP inh 0.5, FBW7 act -0.1, GPR151 ag 1.4, MITF primary 60.0*, MITF confirm 10.3 and AS interf ctr 14.1.
Screening COC(=O)C1=C(C)Nc2nnnn2C1c1ccc(OC)cc1 (stereo unspecified) returned TEAD-YAP inh 4.2, FBW7 act 0.8, GPR151 ag -0.9 and MITF primary 8.3.
`C=CCn1c(SCC2OCCO2)nc2cc(C(=O)NCc3ccco3)ccc2c1=O` gave TEAD-YAP inh 20.5, FBW7 act -0.1, GPR151 ag -0.1, MITF primary 67.0*, MITF confirm -4.4 and AS interf ctr 1.2.
`COc1cc(C(=O)/C=C/Nc2cccc(F)c2)cc(OC)c1OC` gave TEAD-YAP inh 28.4, FBW7 act 0.0, GPR151 ag 2.2 and MITF primary -1.5.
`O=C(Nc1cccc(I)c1)c1cccc([N+](=O)[O-])c1` gave TEAD-YAP inh 13.5, FBW7 act 0.2, GPR151 ag -0.1 and MITF primary 17.2.
`C=CCN(CC=C)C(=O)c1c(NC(=O)c2ccc(F)cc2)sc2c1CCC(C(C)(C)C)C2` (stereo unspecified) gave TEAD-YAP inh -0.6, FBW7 act 0.1, GPR151 ag -0.3 and MITF primary 2.1.
O=C(CNC(=O)c1ccco1)N/N=C/c1ccc([N+](=O)[O-])c(O)c1 was read as TEAD-YAP inh -7.5, FBW7 act 0.8, GPR151 ag -0.5 and MITF primary 12.5.
For CCN1CCN(CCOCCOc2ccccc2Br)CC1 the results were TEAD-YAP inh 4.3, FBW7 act 0.0, GPR151 ag 1.2, MITF primary 55.7*, MITF confirm 13.3 and AS interf ctr 15.2.
COC(=O)c1ccc(CN2CCN(Cc3nc4ccccc4[nH]3)CC2)o1 was read as TEAD-YAP inh 3.1, FBW7 act -0.5, GPR151 ag 4.9, MITF primary 73.1*, MITF confirm 4.4 and AS interf ctr 21.3.
O=C(CNCC1CCCCC1)Nc1ccc(CN2CCCCC2)cc1 was read as TEAD-YAP inh -0.8, FBW7 act 0.0, GPR151 ag -0.5, MITF primary 63.3*, MITF confirm 9.8 and AS interf ctr 14.3.
Screening Cc1ccc(OCCn2cncn2)c(I)c1 returned TEAD-YAP inh -1.4, FBW7 act 0.8, GPR151 ag -0.4, MITF primary 60.1*, MITF confirm 7.5 and AS interf ctr 11.5.
Cc1ccc(C(=O)N/C(=C\c2ccco2)C(=O)NCCCN(C)C)cc1 was read as TEAD-YAP inh 8.8, FBW7 act 0.2, GPR151 ag 0.2 and MITF primary 2.1.
`CCOC(=O)c1c(NC(=O)CSc2nnc(CNC(=O)c3cccc(F)c3)n2-c2ccc(OCC)cc2)sc2c1CCC2` gave TEAD-YAP inh 7.8, FBW7 act 0.1, GPR151 ag 2.7 and MITF primary 8.0.
For CCOC(=O)c1c(NC(=S)N2CCN(S(C)(=O)=O)CC2)sc2c1CCCC2 the results were TEAD-YAP inh 5.2, FBW7 act 0.0, GPR151 ag 0.9, MITF primary 68.7*, MITF confirm 10.7 and AS interf ctr 6.5.
`CC(C)(C)c1ccccc1OCCOCCBr` gave TEAD-YAP inh 1.9, FBW7 act 0.1, GPR151 ag -0.9 and MITF primary 21.5.
`S=c1[nH]nc(-c2ccco2)n1/N=C/C=C/c1ccco1` gave TEAD-YAP inh -7.6, FBW7 act -1.0, GPR151 ag -0.8, MITF primary 73.4*, MITF confirm 32.8*, AlphaScreen DR >6.48 and AS interf ctr 1.8.
`CC(C)C(=O)N1CCCC(c2c(S(C)(=O)=O)cnc3ncnn23)C1` (stereo unspecified) gave TEAD-YAP inh 5.7, FBW7 act 0.1, GPR151 ag 0.5 and MITF primary 13.6.
Screening Clc1ccc2nc(N3N=C(c4cccs4)CC3c3ccccc3Cl)nc(-c3ccccc3)c2c1 (stereo unspecified) returned TEAD-YAP inh 15.8, FBW7 act 0.0, GPR151 ag 0.3 and MITF primary 6.8.
COCCNc1nc(-c2ccc([N+](=O)[O-])cc2)nc2ccccc12 was read as TEAD-YAP inh 8.8, FBW7 act 0.0, GPR151 ag 0.4 and MITF primary 11.8.
Screening O=C1COc2cc(-c3c(N4CCCC4)c(=O)c3=O)ccc2N1 returned TEAD-YAP inh -3.5, FBW7 act -0.2, GPR151 ag -3.2 and MITF primary 13.0.
For O=C(Nc1c2c(nn1-c1cccc(Cl)c1)CSC2)c1ccc(Br)o1 the results were TEAD-YAP inh 8.2, FBW7 act -0.1, GPR151 ag 1.2, MITF primary 52.8*, MITF confirm 2.5 and AS interf ctr -2.4.
`CN(C)S(=O)(=O)c1ccc(C(=O)N(Cc2ccccc2)c2nc3ccccc3s2)cc1` gave TEAD-YAP inh -40.5, FBW7 act 0.1, GPR151 ag 0.5 and MITF primary 6.2.
COc1ccc([N+](=O)[O-])cc1N1C(=O)C2C3C=CC(C3)C2C1=O (stereo unspecified) was read as TEAD-YAP inh -5.4, FBW7 act -0.1, GPR151 ag 1.0 and MITF primary -1.8.
For CCC(CC)C(=O)Nc1nnc(SCC(=O)NC2CCCC2)s1 the results were TEAD-YAP inh 3.3, FBW7 act -0.1, GPR151 ag 0.0, MITF primary 60.8*, MITF confirm 1.3 and AS interf ctr 11.2.
`Cc1cnc(Nc2ccncc2)nc1NCCOc1ccccc1` gave TEAD-YAP inh 2.3, FBW7 act 0.5, GPR151 ag -2.0 and MITF primary 1.6.
